Most compounds without a hit are left out; they make up all but 1.5% or so of the library.
RAD52 inh: RAD52 DNA annealing inhibitors, primary screen, biochemical, FRET, single point, set 2; inhibition, % at 18.7 µM; AID 651710, 2012; recombinant RAD52 DNA annealing, FRET fluorescence; DNA repair protein RAD52 homolog (Homo sapiens), P43351; 0.46% of 360,000 active;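 active means every replicate showing at least 50% inhibition; inconclusive means mean inhibition at least 50% but not in every replicate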
CendR NRP1 mod: modulators of CendR peptide binding to NRP-1, primary screen, biochemical, fluorescence polarization, uHTS; Neuropilin-1 (Homo sapiens), O14786; FAM-RPARPAR peptide binding to NRP-1; inhibition, % at 25 µM; 0.85% of 360,000 active;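 active means inhibition or corrected inhibition above about 18%, plus a signal ratio from 0.5 to 1.5, limit read from the data, passing the limit was not always enough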
Target sequence (O14786 whole entry, looked up): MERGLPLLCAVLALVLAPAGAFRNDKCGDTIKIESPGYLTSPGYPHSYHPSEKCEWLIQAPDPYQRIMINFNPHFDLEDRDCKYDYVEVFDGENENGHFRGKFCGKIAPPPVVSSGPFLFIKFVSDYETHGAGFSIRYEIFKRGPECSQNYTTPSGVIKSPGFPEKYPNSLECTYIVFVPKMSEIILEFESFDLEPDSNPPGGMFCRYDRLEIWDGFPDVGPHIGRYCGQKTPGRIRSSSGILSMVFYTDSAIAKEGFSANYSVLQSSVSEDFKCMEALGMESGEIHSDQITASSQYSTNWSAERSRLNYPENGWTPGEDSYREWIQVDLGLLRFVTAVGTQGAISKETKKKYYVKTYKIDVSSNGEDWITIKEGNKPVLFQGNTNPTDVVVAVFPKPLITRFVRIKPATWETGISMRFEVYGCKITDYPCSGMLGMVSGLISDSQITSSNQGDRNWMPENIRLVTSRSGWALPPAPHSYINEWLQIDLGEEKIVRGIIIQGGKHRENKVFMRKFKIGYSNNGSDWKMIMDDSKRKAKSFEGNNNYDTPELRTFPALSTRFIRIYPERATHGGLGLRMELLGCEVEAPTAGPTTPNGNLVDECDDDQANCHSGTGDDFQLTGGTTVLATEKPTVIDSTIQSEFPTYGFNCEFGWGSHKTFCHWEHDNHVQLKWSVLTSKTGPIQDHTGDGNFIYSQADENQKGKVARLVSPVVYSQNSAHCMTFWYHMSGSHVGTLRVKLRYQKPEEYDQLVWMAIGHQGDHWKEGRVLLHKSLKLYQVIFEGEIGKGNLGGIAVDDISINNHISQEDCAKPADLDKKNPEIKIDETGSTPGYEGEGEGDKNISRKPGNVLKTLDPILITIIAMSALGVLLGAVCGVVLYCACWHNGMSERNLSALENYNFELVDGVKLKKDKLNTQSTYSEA
DNA FID counter: compounds displacing fluorescent DNA intercalator, primary screen, artefact control for HCV NS3 helicase inhibitor project, biochemical, FID fluorescence; 0.17% of 290,000 active; DNA fluorescent intercalator displacement; inhibition, % at 7.9 µM; AID 1845, 2009; in the data active means inhibition above about 37%;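 further: 0% = vehicle and 100% = reference compound; higher means more ethidium bromide displaced from hairpin DNA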
miR122 inh: miR-122 Renilla sensor signal increase in Huh7, primary screen, miR-122 inhibitor project, cell-based, single point, plate reader | Huh7 miR-122 Renilla luciferase sensor, 48 h; neutral wells = 0, positive control = 100 | activation (reporter increase), % at 12.5 µM | 0.3% of 340,000 active | AID 602342, 2012;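 active means mean replicate activation score at least 90 and every replicate individually at or above 90; inconclusive means only one of the two criteria met; inactive means neither criterion met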;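 further: higher luciferase means less miR-122 activity so hits act as miR-122 inhibitors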
RAD54 inh: inhibitors of human RAD54 branch migration, primary screen, biochemical, fluorescence, single point | 0.14% of 360,000 active | RAD54 Holliday junction branch migration, FAM/BHQ fluorescence | AID 602329, 2012 | inhibition, % at 10.4 µM | DNA repair and recombination protein RAD54-like (Homo sapiens), Q92698;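 active means mean normalized replicate activity at least 40 and at least half of replicates scoring 40 or more; inconclusive means only one of the two criteria met; inactive means mean below 40 and under half of replicates reaching 40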;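 further: 0% = median of neutral control wells and 100% = median of positive control wells; inhibitors cause a drop in the FAM fluorescence signal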
Glyco luc inh: increase of ERlucT glycosylation luciferase signal, primary screen, N-linked glycosylation inhibitor project, D54 ERlucT cells, luminescence, set 2; D54 ERlucT glycosylation luciferase reporter, 24 h; percent of 100 nM tunicamycin response; reporter increase, % at 12.5 µM; 0.23% of 360,000 active;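 active means mean luciferase reporter signal, scaled so untreated is 0 and the glycosylation-blocking control 100, at or above a set limit in every replicate; inconclusive means mean reaches the limit but not every replicate does; inactive means mean below the limit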;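 further: luciferase carries N-glycosylation sites so blocking glycosylation raises the light; 0% = median of neutral control wells and 100% = median of 100 nM tunicamycin wells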
Numbers without * were called inactive; u = inconclusive; x = no result given; ! = repeats disagree; [ ] = remark or other dose.

SMILES | RAD52 inh | CendR NRP1 mod | DNA FID counter | miR122 inh | RAD54 inh | Glyco luc inh
C[C@@H]1CCCCO[C@@H](CN(C)C(=O)Nc2cccc3ccccc23)[C@H](C)CN([C@@H](C)CO)C(=O)c2cc(N(C)C)ccc2O1 | 56* | x | x | -5[16.7 µM] | -11 | x
N#CCc1ccc(NS(=O)(=O)c2ccc(C3CCCCC3)cc2)cc1 | -12 | 4 | -15 | 182* | 18 | -4
Cc1cc(-n2c(SCC(=O)NCCC3=CCCCC3)nc3n[nH]c(C)c3c2=N)ccc1Cl | -7 | 14 | -20 | 45 | 3 | 59*
CCN(CC)CCN(C(=O)c1ccc(C(=O)c2ccccc2)cc1)c1nc2cc3c(cc2s1)OCO3 | -13 | 8 | 8 | -3 | -1 | 0
C[C@H](CO)N1C[C@H](C)[C@H](CN(C)Cc2ccc(-c3ccccc3)cc2)Oc2ncc(C#C[C@@H](C)O)cc2C1=O | 22 | x | x | -2[16.7 µM] | -6 | x
CCCNC(=O)N(C)C[C@@H]1Oc2ncc(C#CC3CC3)cc2C(=O)N([C@@H](C)CO)C[C@@H]1C | 4 | x | x | 1[16.7 µM] | 4 | x
COc1ccccc1NS(=O)(=O)c1cc(NC(=O)/C=C/c2cccs2)ccc1N1CCOCC1 | -5 | -7 | 1 | 258* | -11 | -9
O=C(CSc1nnc(-c2cc3ccccc3cc2O)n1Cc1ccco1)c1ccc(F)cc1 | x | 6 | -29 | 231* | -13 | 2
O=C(O)c1cc(NCc2ccc(F)cc2)ccc1N1CCOCC1 | x | 46* | 2 | -5 | 9 | 0
COc1ccc(CN(C)C[C@@H]2Oc3ccc(NC(=O)C4CCCCC4)cc3CC(=O)N([C@H](C)CO)C[C@@H]2C)cc1 | 4 | x | x | -7[16.7 µM] | -3 | x
CCCNC(=O)[C@H]1[C@H](CO)[C@H]2Cn3c(ccc(-c4ccccc4F)c3=O)[C@H]2N1C(=O)CC | 6 | x | x | -5[16.7 µM] | -38 | x
CCOc1ccc(S(=O)(=O)Nc2ccc(C(=O)N/N=C/c3c(C)nn(-c4ccccc4)c3N3CCCC3)cc2)cc1 | -13 | 21* | -16 | x | x | -1
CCCNC(=O)N1CC2(C1)[C@@H](c1ccccc1)[C@@H](CO)N2C(=O)c1cccnc1 | -2 | x | x | x | x | x
CC(C)CC#Cc1cnc2c(c1)C(=O)N([C@H](C)CO)C[C@H](C)[C@H](CN(C)Cc1cccc(C(=O)O)c1)O2 | -9 | x | x | x | x | x
NC(=O)C1CCCN1 (configuration not stated) | -16 | 22* | -1 | x | x | 1
CO[C@@H]1CN(C)C(=O)c2ccc(NC(=O)c3cccc(F)c3)cc2OC[C@H](C)N(C)C[C@H]1C | -1 | x | x | -2[16.7 µM] | -9 | x
Cc1csc(SCC(=O)Nc2cccc(S(=O)(=O)N3CCCC3)c2)n1 | x | 26* | -13 | -3 | -3 | 2
Cc1nc(NC2=NCN(CCc3ccccc3)CN2)nc2c(C)cccc12 | x | x | -1 | x | x | x
Cc1ccc2[nH]c(CNC(=O)C3CCCCC3)cc2c1 | -17 | -14 | -7 | 135* | -27 | -3
Cc1ccccc1S(=O)(=O)N1CC[C@@H]2[C@@H](CO)Nc3ccc(-c4ccc(F)cc4)cc3[C@@H]21 | x | x | x | 157*[16.7 µM] | 9 | x
COc1cc2c(cc1OC)C(c1ccccc1)N(C(=O)c1cccc(S(C)(=O)=O)c1)CC2 (configuration not stated) | 2 | 2 | -52 | 0 | x | 67*
N#Cc1cc2[nH]c3ccccc3c2[n+](-c2ccc([N+](=O)[O-])cc2)c1N | 15 | -11 | 11 | 7 | 26 | 28*
CCN1CCN(Cc2ccc(NC(=O)c3cc(NC(=O)c4cc(-c5ccc(OC)cc5)n[nH]4)cc(OC)c3)cc2C(F)(F)F)CC1 | 5 | 17 | x | -3 | -3 | -7
Cc1ccc(S(=O)(=O)NC[C@H]2CC[C@H]3[C@H](CN3Cc3cc(F)ccc3F)O2)cc1 | 61* | x | x | x | x | x
CCOC(=O)C1=CCN(S(=O)(=O)c2ccc(C)cc2)C1c1ccc(C(C)C)cc1 (configuration not stated) | -4 | 28* | x | 2 | 18 | 0
SMILES | RAD52 inh | CendR NRP1 mod | DNA FID counter | miR122 inh | RAD54 inh | Glyco luc inh
CCCN1C[C@H](C)[C@H](OC)CN(C)C(=O)c2ccc(NC(=O)c3ccccc3F)cc2OC[C@H]1C | 0 | x | x | x | -6 | x
CCC(=O)Nc1ccc2c(c1)OC[C@H](C)N(C(=O)CC)C[C@H](C)[C@@H](OC)CN(C)C2=O | -8 | x | x | x | x | x
Cc1cc2cc3c(=O)[nH]c(=O)nc-3n(CC(O)C(O)C(O)CO)c2cc1C (configuration not stated) | -32 | 25* | x | -7 | x | 3
CN(C)Cc1cc(OCc2ccccc2)cc(CN(C)C)c1O | 5 | -3 | x | -3 | 4 | 1
CC(O)C(NC=C1C(=O)OC(C)(C)OC1=O)C(=O)O (configuration not stated) | -8 | 29* | 2 | x | x | 1
O=C(NCCCN1CCOCC1)[C@@H]1[C@@H](CO)[C@@H]2Cn3c(ccc(C4=CCCC4)c3=O)[C@H]1N2 | -3 | x | x | -7[16.7 µM] | 1 | x
COc1cccc(N2[C@@H](CC(C)=O)c3ccc(/C=C/C(C)=O)cc3S2(=O)=O)c1 | -62 | 22* | x | 36 | -2 | 38*
Nc1ccc(C=C2C=Cc3ccccc32)cc1 | -20 | 2 | x | -2 | -3 | -7
COc1cccc(-c2ccc3c(c2)[C@@H]2[C@@H](CCN2C(=O)c2ccccc2F)[C@@H](CO)N3C)c1 | 69* | x | x | -13[16.7 µM] | 13 | x
Cc1cccc(CN2CCN([C@H]3CS(=O)(=O)N[C@@H]3COCc3ccccc3)CC2)c1 | -19 | 26* | x | -3 | 4 | 0
C[C@@H]1CN([C@@H](C)CO)S(=O)(=O)c2ccc(-c3ccc(C(=O)N(C)C)cc3)cc2O[C@@H]1CN(C)C(=O)C1CCC1 | 10 | x | x | -40[16.7 µM] | 13 | x
COc1ccc2c3c(n(C)c2c1)[C@@H](CO)N(CC1CC1)CC31CCN(C(=O)Nc2c(C)noc2C)CC1 | -68 | x | x | x | x | x
C[C@@H]1CN([C@@H](C)CO)C(=O)c2cc(NC(=O)CCC(F)(F)F)ccc2O[C@@H](C)CCCCO[C@H]1CN(C)C | x | x | x | 1[16.7 µM] | x | x
Cc1ccc(S(=O)(=O)Nc2ccc3c(c2)CC(=O)N([C@H](C)CO)C[C@H](C)[C@H](CN(C)Cc2ccc(C(=O)Nc4ccccc4N)cc2)O3)cc1 | x | x | x | 229*[16.7 µM] | -4 | x

Assay outcomes from PubChem BioAssay.
